Measured values from PubChem BioAssay (NCI).
This is part of a sample that, as a whole, favours compounds with a hit. Of some 79,000 tested, about 15% had one in any assay. The source made the active and inactive calls. No stated cut-off is given here; in the data, active means growth inhibition above about 70%; inactive means the rest.

What was measured:
[1] = NCI Yeast Anticancer Drug Screen. Data for the rad50 strain (AID 155);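 further: 0% = growth of vehicle-only cultures of the same strain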; settings: S. cerevisiae rad50 strain growth inhibition, stronger effect = higher value
Summary of the method: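 Cells are treated with compound, grown, and their growth is then scored against vehicle-only cultures of the same repair-deficient yeast strain.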

[2] = NCI Yeast Anticancer Drug Screen. Data for the mec2-1 strain (AID 157); settings: S. cerevisiae mec2-1 strain, stronger effect = higher value
Summary of the method: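 Using mec2-1 yeast: add compound, measure growth, express inhibition versus vehicle-treated cultures.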

[3] = NCI Yeast Anticancer Drug Screen. Data for the sgs1 mgt1 strain (AID 161);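 further: 0% = growth of cultures given vehicle only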; settings: S. cerevisiae sgs1 mgt1 strain, stronger effect = higher value
Summary of the method: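 This yeast growth screen uses a strain with defined DNA-repair lesions; compound-treated growth is compared with vehicle-treated growth.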

[4] = NCI Yeast Anticancer Drug Screen. Data for the cln2 rad14 strain (AID 165);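 further: 0% = growth equal to vehicle treated cultures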; settings: S. cerevisiae cln2 rad14 strain, stronger effect = higher value
Summary of the method: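 Yeast strain cln2 rad14, bearing defects in cell cycle control and DNA repair, serves as the test system; values reflect growth inhibition compared with vehicle.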

[5] = NCI Yeast Anticancer Drug Screen. Data for the bub3 strain (AID 167); settings: S. cerevisiae bub3 mutant strain, stronger effect = higher value
Summary of the method: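 Part of a panel of yeast mutants defective in DNA damage repair or cell cycle regulation. Each strain is grown with compound, and inhibition is calculated relative to solvent-treated cultures.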

[6] = NCI Yeast Anticancer Drug Screen. Data for the mlh1 rad18 strain (AID 175); settings: S. cerevisiae mlh1 rad18 strain growth inhibition, stronger effect = higher value
Summary of the method: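 Steps: expose repair-defective yeast to compound; measure growth; express inhibition against vehicle-treated controls.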

[7] = at 5.0 µM (retest, dose inferred, filed as 0.5)
[8] = at 50.0 µM (retest, dose inferred, filed as 5.0)

Measured: growth inhibition

CC1C(=O)OCC1(C)O (configuration not stated)
inactive: [1]; [7] 1% | [1]; [8] -2% | [1]; at 50.0 µM -15.2% | [2]; [7] 1% | [2]; [8] 0% | [2]; at 50.0 µM -11.7% | [3]; [7] -4% | [3]; [8] 0% | [3]; at 50.0 µM -5.55% | [4]; [7] 1% | [4]; [8] 0% | [4]; at 50.0 µM 0.75% | [5]; [7] 2% | [5]; [8] 2% | [5]; at 50.0 µM 46% | [6]; [7] 4% | [6]; [8] 3% | [6]; at 50.0 µM -21.6%

CCOP(=O)(OCC)/C(C#N)=C/c1cccc(Br)c1
inactive: [1]; [7] 19% | [2]; [7] -4% | [3]; [7] 3% | [4]; [7] 24% | [5]; [7] 5% | [6]; [7] -3%
active: [1]; [8] 88% | [1]; at 50.0 µM 88.2% | [2]; [8] 90% | [2]; at 50.0 µM 87.2% | [3]; [8] 94% | [3]; at 50.0 µM 85.3% | [4]; [8] 91% | [4]; at 50.0 µM 72.2% | [5]; [8] 92% | [5]; at 50.0 µM 75.2% | [6]; [8] 94% | [6]; at 50.0 µM 85.8%

CCCCN(CC)CC(C(C)=O)c1c(O)c2ccccc2oc1=O (configuration not stated)
active: [5]; [8] 73%
inactive: [1]; [7] 8% | [1]; [8] 22% | [1]; at 50.0 µM 66.8% | [2]; [7] 4% | [2]; [8] 28% | [2]; at 50.0 µM 48.2% | [3]; [7] 0% | [3]; [8] 65% | [3]; at 50.0 µM 60.5% | [4]; [7] 15% | [4]; [8] 59% | [4]; at 50.0 µM 45.2% | [5]; [7] 21% | [5]; at 50.0 µM 59% | [6]; [7] -13% | [6]; [8] 34% | [6]; at 50.0 µM 42.9%

c1cc[c]([Sn]([c]2ccccc2)([c]2ccccc2)[CH]2CCCCC2)cc1
active: [1]; [8] 89% | [1]; at 50.0 µM 92.7% | [2]; [8] 94% | [2]; at 50.0 µM 97.2% | [3]; [8] 93% | [3]; at 50.0 µM 97.7% | [4]; [8] 91% | [4]; at 50.0 µM 98.3% | [5]; [8] 93% | [5]; at 50.0 µM 98% | [6]; [8] 91% | [6]; at 50.0 µM 97%
inactive: [1]; [7] 1% | [2]; [7] 7% | [3]; [7] 20% | [4]; [7] -2% | [5]; [7] 1% | [6]; [7] 19%

CN(C)c1ccc(/C=C/c2cc[n+]3ccsc3n2)cc1
inactive: [1]; [7] -3% | [1]; [8] 69% | [2]; [7] 24% | [3]; [7] -10% | [4]; [7] -5% | [4]; [8] 63% | [5]; [7] 8% | [6]; [7] 2%
active: [1]; at 50.0 µM 90.8% | [2]; [8] 94% | [2]; at 50.0 µM 88% | [3]; [8] 93% | [3]; at 50.0 µM 92.2% | [4]; at 50.0 µM 72% | [5]; [8] 90% | [5]; at 50.0 µM 96.2% | [6]; [8] 85% | [6]; at 50.0 µM 97.2%

CC(=O)[O-].[Zn].c1ccc(/C(=N\Nc2ccccn2)c2ccccn2)cc1
inactive: [1]; [7] 29% | [1]; [8] 66% | [1]; at 50.0 µM 41.9% | [2]; [7] 37% | [2]; [8] 61% | [2]; at 50.0 µM 9.8% | [3]; [7] 38% | [3]; at 50.0 µM 23.8% | [4]; [7] 26% | [4]; at 50.0 µM 13.8% | [5]; [7] 44% | [5]; at 50.0 µM 34.6% | [6]; [7] 36% | [6]; [8] 68% | [6]; at 50.0 µM 41.1%
active: [3]; [8] 83% | [4]; [8] 78% | [5]; [8] 86%

O=C(O)/C=C\c1c[nH]c2ccccc12
active: [1]; [8] 97% | [1]; at 50.0 µM 75.8% | [2]; [8] 89% | [3]; [8] 87% | [4]; [8] 89% | [5]; [8] 95% | [6]; [8] 97%
inactive: [1]; [7] 10% | [2]; [7] -2% | [2]; at 50.0 µM 38.3% | [3]; [7] 2% | [3]; at 50.0 µM 60.2% | [4]; [7] -6% | [4]; at 50.0 µM 1.45% | [5]; [7] -2% | [5]; at 50.0 µM 50.8% | [6]; [7] -17% | [6]; at 50.0 µM 42.4%

C=CCOc1cc2c(ccc1=O)-c1c(cc(OC)c(OC)c1OC)CCC2NC(C)=O (configuration not stated)
active: [1]; at 50.0 µM 96.1% | [2]; [8] 80% | [2]; at 50.0 µM 87.6% | [3]; at 50.0 µM 93.9% | [4]; at 50.0 µM 96.3% | [5]; at 50.0 µM 96.8% | [6]; [8] 78% | [6]; at 50.0 µM 95.5%
inactive: [1]; [7] -3% | [1]; [8] 3% | [2]; [7] 3% | [3]; [7] -18% | [3]; [8] 45% | [4]; [7] -5% | [4]; [8] -11% | [5]; [7] -5% | [5]; [8] 66% | [6]; [7] -5%

CC12CCC(O)CC1=CCC1C2CCC2(C)C(NC(=O)C3CCCN3C(=O)CN(CCCl)CCCl)CCC12 (configuration not stated)
inactive: [1]; [7] -5% | [1]; [8] 56% | [2]; [7] -4% | [2]; [8] 46% | [3]; [7] 1% | [4]; [7] -5% | [4]; [8] 34% | [4]; at 50.0 µM 63.2% | [5]; [7] -6% | [5]; [8] 38% | [5]; at 50.0 µM 64.8% | [6]; [7] 12%
active: [1]; at 50.0 µM 79% | [2]; at 50.0 µM 72.5% | [3]; [8] 80% | [3]; at 50.0 µM 91.5% | [6]; [8] 76% | [6]; at 50.0 µM 86.8%
